High-throughput results: PubChem BioAssay, National Center for Advancing Translational Sciences (NCATS)
LMNA splice mod – changes lamin A minigene splicing in HeLa cells | HeLa LMNA splicing GFP/RFP minigene ratio, 48 h | Potency, µM (top dose mostly 46.1 µM), for the others: top-dose ratio change, negative = inhibition, usual class: inhibitors | 200,000 compounds, 0.01% hits; active = well fitted inhibition curve with a large enough effect in the signal ratio, with a control signal flat, not every such curve was filed as active; inconclusive = small, poorly fitted or top-dose-only effect, or effect the other way, or a change in a side signal; the % refers to the signal ratio; note: potency is the fitted concentration of half-maximal effect
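S3 HeLa cells stably expressing lamin A-EGFP splicing minigene plus DsRed2, 600 cells/well, 48 h compound exposure at 37C. Laser-scanning cytometry; analysed as GFP (500-530 nm)/RFP (575-640 nm) total intensity ratio; 0.5% DMSO vehicle.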
HPGD block – blocks human HPGD enzyme activity; P15428; purified HPGD, NADH fluorescence kinetic, PGE2 substrate; Potency, µM, without a hit: at the highest dose activity change, negative = inhibition, actives largely listed as inhibitors; 150,000 compounds, 4.3% hits; note: potency is the fitted concentration of half-maximal effect
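NADH formation kinetics: reaction with 30 uM PGE2 and 1 mM NAD+ (final), 20 nM enzyme, Tris-HCl pH 8 with Tween 20, after 15 min compound preincubation at room temperature. Fluorescence change, last versus first of five reads.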
12-hLO inh – inhibitors of human 12-lipoxygenase (ALOX12); P18054; purified 12-hLO, xylenol orange hydroperoxide absorbance; Potency, µM (highest dose often 57.1 µM), without a hit: at the top dose activity change, negative = inhibition, usual class: inhibitors; 150,000 compounds, 0.12% hits; active = well fitted inhibition curve with a large enough effect; inconclusive = small, poorly fitted or top-dose-only effect; note: potency is the fitted concentration of half-maximal effect; nearly all actives have a fitted effect of over 55% in size
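Xylenol orange chromogenic assay: hydroperoxide from 12hLO oxidises Fe(II), giving red-shifted Fe(III)-XO absorbance. Conditions: 150 nM enzyme, 40 uM arachidonic acid, 25 mM Hepes pH 7.0, 0.01% Triton X-100, 30 min, room temperature.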
ALDH1A1 inh – ALDH1A1 (human) enzyme inhibition. P00352. Purified ALDH1A1, NADH fluorescence, propionaldehyde substrate. Potency, µM (titrated, usually from 75.3 µM), for inactives: at the highest dose activity, negative = inhibition, most hits filed as inhibitors. 220,000 compounds, 7.3% hits. AID 1030;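 note: potency is the fitted concentration of half-maximal effect; plate controls were no enzyme wells and a reference inhibitor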
Target sequence (P00352 whole entry, looked up): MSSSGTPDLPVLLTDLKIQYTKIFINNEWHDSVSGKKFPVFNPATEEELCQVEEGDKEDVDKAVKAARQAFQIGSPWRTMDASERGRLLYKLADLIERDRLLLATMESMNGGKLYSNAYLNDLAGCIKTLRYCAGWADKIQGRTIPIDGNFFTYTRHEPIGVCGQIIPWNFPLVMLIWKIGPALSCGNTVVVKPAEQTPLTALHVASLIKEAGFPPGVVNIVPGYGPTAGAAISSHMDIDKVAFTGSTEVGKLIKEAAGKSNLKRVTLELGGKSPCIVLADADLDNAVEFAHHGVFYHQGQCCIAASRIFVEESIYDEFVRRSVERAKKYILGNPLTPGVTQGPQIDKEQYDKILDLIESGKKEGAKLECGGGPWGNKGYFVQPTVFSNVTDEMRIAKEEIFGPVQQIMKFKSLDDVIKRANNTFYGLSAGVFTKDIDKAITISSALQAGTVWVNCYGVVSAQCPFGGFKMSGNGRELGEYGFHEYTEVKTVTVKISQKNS
PNC assembly inh – blocks assembly of the perinucleolar compartment; PC3M PTB-GFP, PNC prevalence imaging, 16 h; active compounds read low; activity change (PNC), negative = inhibition, % at 10 µM; 140,000 compounds, 3.1% hits;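 active = readout at or below -70, meaning at least 70% loss of cells showing the perinucleolar compartment, a nuclear body marking cancer cells; inconclusive = readout between -30 and a set limit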;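 note: plate controls were DMSO wells for no effect and camptothecin positive control wells for full effect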
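Compounds are pinned in duplicate onto adhered PC3M cells stably expressing GFP-tagged PTB and incubated 16 h at 37 C. Cells are then fixed, nuclei stained with Hoechst, and PNC-positive cells counted.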
An asterisk follows results filed as active; ? = inconclusive; · = no result shown; [ ] = another dose, or the depositor's remark. An excerpt weighted towards active compounds, which were near 10% of everything screened. Unless noted, calls come from the whole dose curve; as a rule, active = well fitted inhibition curve with a large enough effect (not every such curve was filed as active); inconclusive = small, poorly fitted or top-dose-only effect, or another doubt; inactive = no such curve, though single readings can be large or run the other way. Unless noted, % is set by controls: 0 for no effect and ±100 for the full control effect.

SMILES	LMNA splice mod	HPGD block	12-hLO inh	ALDH1A1 inh	PNC assembly inh
CN(C)CN1CSC(=S)N(CN(C)C)C1	·	3.2µM*	-5%[11.4 µM]	4µM*	·
O=C(NCc1cccs1)C1CCN(S(=O)(=O)c2ccc(Br)s2)CC1	-1%	0%	-12%	-3%	-2
COc1ccc(Cn2c(CO)cnc2SCc2ccc(C)cc2)cc1	8%[46 µM]	·	·	·	·
O=C(NCCCCNC(=O)c1cccs1)c1cccs1	2%	-14%	2%	2%	-114*
CC(C)(Oc1ccc(Cl)cc1)C(=O)N/N=C/c1cn[nH]c1-c1ccccc1	8%	-28%	-25%	8.9µM*	-19
CCc1ccc(C(=O)NC(=S)Nc2ccc(N3CCOCC3)cc2)cc1	-7%[46 µM]	·	·	11µM*	·
COc1cc(S(=O)(=O)N2CCOCC2)cc(C(=O)c2nccn2C)c1OC	5%	-1%	6%	1%	-88*
O=C(O)c1cn(-c2ccc(N3CCCC3)c(F)c2)c2c(F)c(F)c(F)cc2c1=O	·	·	·	16µM*	·
O=C(CCC(=O)OCC(=O)c1ccc(Cl)cc1Cl)Nc1cccc2cccnc12	3%	-17%	-6%	28µM*	26
CSc1nc(N)nc(SCC(=O)C(C)(C)C)c1C#N	-3%	13µM*	-3%	?	17
O=C(C(=O)N1CCc2ccccc2C1)c1cn(CC(=O)N2CCCC2)c2ccccc12	-11%	-3%	-1%	6%	16
CC(=O)N1CCCc2cc(S(=O)(=O)NC(C(=O)NC3CCCCC3)C(C)C)ccc21 (stereo unspecified)	?	-5%	1%	7.1µM*	41
CCOc1cccc(N2C(=O)CC(NNC(=O)c3ccc(Br)o3)C2=O)c1 (stereo unspecified)	12%[46 µM]	·	·	11µM*	·
COC(=O)C/C=C\[C@@H](C)[C@@H](/C=N\OC[C@@H](O)[C@H]1O[C@H]2OC(C)(C)O[C@H]2[C@@H]1O)NS(=O)(=O)c1ccc(C)cc1	·	·	·	-3%[13.5 µM]	·
COC(=O)c1ccc(NC(=O)CNc2ccccc2)cc1	?	·	·	22µM*	·
O=C(/C=C\NCC(=O)c1ccccc1)c1ccc(F)cc1	-12%	-21%	-27%	20µM*	56
CC(=O)OCC1CCCC2=C(C)C(=O)CCC21COC(C)=O (stereo unspecified)	1%	2%	-1%	5%	-109*
CN(CCO)C(=O)CCC(=O)Nc1ccc(S(N)(=O)=O)cc1	-4%	-8%	1%	1%	-127*
COc1ccc(C(C)=O)cc1COc1ccc(-n2cnnn2)cc1	5%	?	11%	3.5µM*	-1
COC(=O)C1=C(C)Nc2nnnn2C1c1cccs1 (stereo unspecified)	-1%	16µM*	8%	2.8µM*	?
C/C(=N\Nc1ccccn1)c1ccc(S(=O)(=O)NCc2ccco2)cc1	8%	-13%	-3%	29%	-83*
Cc1ccc(C2CC(=O)N(Cc3ccc(F)cc3)c3c2c(C)nn3-c2nc(C)cc(C)n2)cc1 (stereo unspecified)	7%[46 µM]	·	·	·	·
CCCCC(CC)COC(=O)CCCCC(=O)OCC(CC)CCCC (stereo unspecified)	·	-4%	2%	-5%	·
O=c1cc(-c2ccco2)oc2c1ccc1ccccc12	6%	-12%	-5%	?	?
CCc1ccccc1NC(=O)CC(C)n1nc(C)cc1C (stereo unspecified)	10%[46 µM]	·	·	·	·
SMILES	LMNA splice mod	HPGD block	12-hLO inh	ALDH1A1 inh	PNC assembly inh
CC(C)CN1C(=O)/C(=C/c2ccco2)NC1=S	8%	?	?	4µM*	?
CC(=O)N1CCC2(CCCN(c3ccccn3)C2)CC1	·	?	1%	?	·
O=C(O)CC(Sc1n[nH]c(=S)s1)C(=O)O (stereo unspecified)	12%[46 µM]	·	·	13µM*	·
Cc1ccc(NC(=S)NCC23C=CC(O2)C2C(=O)N(c4ccc(C)cc4)C(=O)C23)cc1 (stereo unspecified)	-6%	?	-21%	1.3µM*	-18
O=C(NC(=S)Nc1ccc(Cc2ccncc2)cc1)c1ccccc1Cl	-13%	·	0%	?	55
COc1cccc(N2CC(NC(=O)COc3ccc4ccccc4c3)CC2=O)c1 (stereo unspecified)	7%[46 µM]	·	·	·	·
C[C@@H](c1ccccc1)N1C(=O)[C@H]2[C@H]3[C@H](O)[C@H](O)C/C(=N/NC(=O)OCc4ccccc4)[C@@H]3CC[C@@H]2C1=O	·	·	·	-6%[13.5 µM]	·
Cn1c(SCCS(=O)(=O)c2ccc(Cl)cc2)nnc1-c1ccccc1	8%	-9%	7%	?	27
COc1cc(-c2nnc(CSc3nnc(N)s3)o2)cc(OC)c1OC	-11%	-11%	-3%	0%	?
O=C(COC(=O)CCSc1ccccc1)NCc1ccccc1Cl	?	18µM*	3%	7%	29
COc1cc(OC)cc(C(=O)OCC(=O)NCc2ccc3c(c2)OCO3)c1	·	·	·	-2%	·
COC(=O)[C@@H]1CC2=CC(=O)CC[C@]2(C)[C@@]23O[C@@H]2C[C@@]2(C)[C@H](CC[C@@]24CCC(=O)O4)[C@@H]13	·	-13%	-2%[0.00818 µM]	-1%	·
CCOC(=O)c1nnn(-c2nonc2N)c1CN1CCc2ccccc2C1	-7%	0%	-4%	?	-83*
Cc1cccc(NC(=O)C(c2ccccc2)N2Cc3ccccc3C2=O)c1C (stereo unspecified)	-6%[46 µM]	·	·	·	·
O=C(CSc1nc2ccccc2c(=O)n1CCC(=O)N1CCCCC1)NCc1ccccc1	-3%	-11%	-4%	8.9µM*	?
CCCNc1nc(C)nc2c1cnn2CCc1ccccc1	12%	-8%	-10%	18µM*	19
CC(=O)Nc1ccc(S(=O)(=O)NCCc2csc3nc(-c4ccc(Cl)cc4)nn23)cc1	3%[46 µM]	·	·	·	·
CCOC(=O)c1oc2ccccc2c1CSc1nnnn1-c1ccccc1	10%	-13%	-7%	6.3µM*	-7
CNC[C@H](O)[C@H](O)[C@H](O)[C@H](O)CO	2%	-2%	-1%[25.6 µM]	-4%[20.9 µM]	·
NC(=S)Nc1cccc2cnccc12	-5%	-3%	4%	13%	21
Cc1ccc(NC(=O)CSc2nn(-c3ccc(Cl)cc3)c(=S)s2)cc1S(=O)(=O)N(C)C	?	?	-7%	14µM*	26
COc1ccc(C(=O)/C=C/c2ccc(OC)c(Cn3nnc4ccccc43)c2)cc1	?	?	-2%	11µM*	?
CN(C(=O)c1ccccc1Cl)C1CCCCC1	4%	28µM*	1%	1%	?
O=S(=O)(c1cc(Cl)ccc1Cl)N1CCN(Cc2ccc3c(c2)OCO3)CC1	?	-13%	2%	-6%	?
CN(C)S(=O)(=O)c1cccc(NC(=O)CSc2nc3c(cc2C#N)C(=O)CC(C)(C)C3)c1	?	-3%	-1%	1.4µM*	?
CS(=O)(=O)N1CCN(c2ccccc2NC(=S)NC(=O)c2ccccc2[N+](=O)[O-])CC1	·	·	·	0.71µM*	·
Cc1ccc(NC(=O)c2ccc(F)c(S(=O)(=O)NCCc3ccccc3)c2)cc1F	-17%[46 µM]	·	·	·	·
CCOC(=O)c1c(N2C(=O)Nc3ccccc3N2O)sc2c1CCCC2	?	-12%	-4%	5%	-1
O=C(Nc1ccc(C(=O)N2CCN(c3cccc(Cl)c3)CC2)cc1)c1nsc2ccccc12	-17%[46 µM]	·	·	·	·
